TDP-43 yeast inh: qHTS of TDP-43 Inhibitors | TDP-43 expressing yeast growth rescue, BacTiter-Glo, 24 h | Potency, µM (doses to about 46.1 µM), inactives show at the top dose growth rescue (activation), hits mostly activators | 1.8% of 410,000 active | AID 652104, 2013; note: % of control where 0% means no effect; nearly all actives have a fitted effect of over 50% in size
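Yeast cells expressing TDP-43 under galactose induction are exposed to compounds for 24 hr at 30 deg C. BacTiter-Glo luminescence measures growth, so protective compounds score as activators.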
aSyn rescue: qHTS of alpha-syn Inhibitors | Potency, µM (highest dose often 46.1 µM), for the others: at the top dose growth rescue (activation), hits mostly activators | 0.14% of 370,000 active | Yeast expressing alpha-synuclein, growth rescue, BacTiter-Glo, 24 h; note: % of control where 0% means no effect; nearly all actives have a fitted effect of over 65% in size
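Galactose-induced alpha-syn yeast (OD600=0.02, raffinose-pregrown) + pinned cpd, 24 hr, 30 deg C; growth by BacTiter-Glo luminescence. Growth restoration scores as activation.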
Abeta rescue: qHTS for compounds that reverse cellular toxicity of Amyloid beta (A-beta) peptide in yeast: Primary Screen | yeast expressing A-beta42, growth rescue, OD600, 48 h; response scale: 0% DMSO, 100% iron-clioquinol control | Potency, µM (doses to about 46.1 µM), hits mostly activators | 0.063% of 410,000 active | AID 1347071, 2019; note: nearly all actives have a fitted effect of over 55% in size
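Yeast growth medium received pinned compounds, then yeast cells expressing toxic A-beta were added; plates incubated at 30 C for 48 hr. Growth read as absorbance at 600 nm, normalized to DMSO and equimolar FeCl3 plus clioquinol controls.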
FUS suppressor: qHTS for Suppressors of FUS Proteinopathy: Primary screen using FUS-linked yeast assay; 0.24% of 390,000 active; Potency, µM (highest dose often 76.6 µM), most hits filed as activators; S. cerevisiae FUS-expressing, growth rescue, OD600, 24 h;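 note: plate controls were DMSO vehicle for no effect and reference control for full effect; nearly all actives have a fitted effect of over 55% in size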
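Galactose (2%) drives FUS expression in yeast precultured in raffinose; seeding density OD 0.005. Test compounds incubated 24hr at 30C and 99% humidity before absorbance at 600 nm was measured.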
Starred values were filed as active, the others as inactive; i = inactive; ? = inconclusive; . = no result given; [ ] = dose if it differs, or a comment. Shown are actives, neighbours in structure and some others; about 2.1% of the full set was active somewhere. Calls come from the whole dose curve; as a rule, active = well fitted curve in the direction sought with a large enough effect; inconclusive = small, poorly fitted or top-dose-only effect, or another doubt; inactive = no such curve, though single readings can be large; an effect the other way counts as inactive or inconclusive. Potency is the fitted concentration of half-maximal effect.

SMILES | TDP-43 yeast inh | aSyn rescue | Abeta rescue | FUS suppressor
Cc1snc(SCC(=O)c2ccc(F)cc2)c1C#N | ? | 22% | i | i
COc1ccc(N2CCN(CCCNC(=O)CCOC(C)(C)C)CC2)cc1 | . | . | . | i
COc1ccccc1[C@H]1C(c2cccc(Cl)c2)=NN(c2ccccc2)[C@@H]1CO | 20µM* | -1% | i | ?
Cc1cccc(-c2c(NC(=O)c3ccco3)oc3c(C)cccc3c2=O)c1 | -10% | -3% | i | i
COc1ccc(CN(C)C(=O)CNC(=O)c2ccc3ccccc3c2)c(OC)c1 | 22% | 0% | i | i
COc1ccc(N/N=C(/C(C)=O)N2CCCc3ccccc32)cc1 | 20µM* | -3% | i | i
O=C(Nc1cc(Cl)cc(Cl)c1)c1ccc(F)c(S(=O)(=O)N2CCCC2)c1 | 18µM* | . | i | i
Cc1ccc(C2(C)NC(=O)N(CC(=O)N3c4ccccc4NC(=O)CC3C)C2=O)cc1 (stereo unspecified) | -5% | 3.5µM* | i | i
Cc1onc(-c2c(Cl)cccc2Cl)c1C(O)c1ccccc1 (stereo unspecified) | 11µM* | 28% | i | i
CCn1ccc2c(OCC(=O)Nc3ccccc3C)cccc2c1=O | 13µM* | . | i | i
Cc1nc2ccc(NS(=O)(=O)c3ccc(F)cc3F)cc2s1 | 13µM* | 20% | i | .
O=[N+]([O-])c1cn(Cc2ccc(Cl)cc2)cn1 | 11% | 7% | ? | i
Oc1ccc(-c2nccc(-c3cccs3)n2)cc1 | 13µM* | -2% | i | i
Nc1ccc2nc(-c3ccc(-c4nc5ccc(N)cc5[nH]4)cc3)[nH]c2c1 | 14µM* | 9% | ? | i
CC(C)(C)OC(=O)C1[C@H](O)C=CC[C@H]1S(=O)c1ccccc1 (stereo partly specified) | . | . | . | i
O=C(OC12CCCN(C1)/C(=C/c1ccccc1)C2)C1CCCCC1 (stereo unspecified) | . | . | . | i
O=C(C[n+]1ccccc1Br)c1ccc(Cl)cc1 | . | 0% | . | .
COc1ccc(CNc2cc(-c3ccc(OC)cc3)nc3nncn23)cc1 | 14µM* | . | i | i
CCOC(=O)C1CCN(c2ncnc3c2[nH]c2cccc(OC)c23)CC1 | -14% | 1% | i | 22µM*
O=S(=O)(c1ccccc1Cl)N1CCN(c2nc(-c3ccccc3)nc3ccccc23)CC1 | . | 2% | . | .
CCCn1nc(C(=O)NCC2COc3ccccc3O2)c2ccccc2c1=O (stereo unspecified) | 22µM* | 2%[1.84 µM] | i | i
CCCCCOc1ccc(OC(=O)c2ccncc2)cc1 | 35µM* | -6% | i | i
CN1N/C(=C\c2ccccc2)N=C2C(=O)N(C)C(=O)N=C21 | . | -79% | . | .
CC1(C(=O)Nc2cccc3cccnc23)CCN1C(=O)Cc1ccc(Cl)cc1Cl (stereo unspecified) | 20µM* | -3% | i | i
Cc1ccc(S(=O)(=O)N2[C@@H](c3ccccc3)C(C(=O)O)=CC[C@H]2c2cccc(Cl)c2)cc1 | 35µM* | -23% | i | i
SMILES | TDP-43 yeast inh | aSyn rescue | Abeta rescue | FUS suppressor
Cc1c(CCNC(=O)Cc2ccccc2)sc2nc(-c3ccc(F)cc3)nn12 | 10µM* | . | i | i
CC(C)(C)c1ccc(C(=O)C[n+]2cc(Br)cc(Br)c2)cc1 | . | -3% | . | .
CC(=O)Nc1ccc(CN2C(=O)C(Cc3ccccc3)ON=C2c2ncccc2C)cc1 (stereo unspecified) | 20% | 0% | i | i
Cc1cccnc1NC(=S)Nc1ncccc1C | -19% | -17% | i | i
CCC(C)Sc1ccc(-c2nc3ccccn3c2NCc2ccccc2)cc1OC (stereo unspecified) | -88% | -47% | i | i
O=Cc1ccc(-c2ccc([N+](=O)[O-])cc2Cl)o1 | 11µM* | 1% | i | i
CCc1ccc2oc(-c3cc(NC(=O)COc4ccc(C)cc4)ccc3O)nc2c1 | . | -6% | . | .
COc1cc2c(C(=O)N3CCN(c4cccc(C(F)(F)F)c4)CC3)cn(CC(C)C)c(=O)c2cc1OC | ? | . | i | 22µM*
O=C(c1ccc(-c2cc(Cl)ccc2Cl)o1)N1CCOCC1 | ? | -4% | i | i
Brc1cccc[n+]1CCCC[n+]1ccccc1Br | . | 1% | . | .
Cc1ccc(Nc2nc3nonc3nc2Nc2cccc(C(F)(F)F)c2)cc1Cl | -72% | . | i | i
COCc1ccc(C(=O)N2CCCC(C(=O)c3cc(F)ccc3F)C2)s1 (stereo unspecified) | 11µM* | -4% | i | i
CC(=O)c1ccccc1OCCn1nnc(-c2ccc(C)cc2)n1 | 25µM* | 12% | i | i
CC1CCN(C(=O)CSc2nc(-c3ccc(C(C)C)cc3)no2)CC1 | 18µM* | . | i | i
NC(=O)N\N=C/C=C/C=C/c1ccc(F)cc1 | 21% | 1% | i | i
Cc1ccc2c(c1)-c1onc(C(=O)N(C)c3cccc(C(F)(F)F)c3)c1CO2 | -26% | 9% | i | i
CCS(=O)(=O)c1ncc(Cl)c(C(=O)Nc2ccccc2OC)n1 | . | 10% | i | i
N#Cc1ccccc1OCC(=O)Nc1ccc2c(c1)OCCCO2 | 13µM* | 17% | i | i
O=C(NNC(=S)Nc1cccc(C(F)(F)F)c1)c1cccc(Cl)c1 | 8.9µM* | -7% | i | i
COc1ccc(-c2nc3ccc(NC(C)=O)cc3c(=O)n2Cc2cccc(Cl)c2)cc1COc1ccc(NC(C)=O)cc1 | . | 2% | . | .
Cc1ccc(OCCn2cnc3cc([N+](=O)[O-])ccc3c2=O)cc1 | 10µM* | 7% | i | i
COc1ccc(C(=O)/C=C2/C(=O)Nc3ccccc32)c(OC)c1 | 11µM* | -1% | i | i
CCc1ccccc1NC(=O)c1cc2sccc2n1C | 13µM* | -1% | i | i
O=S(=O)(CC1NCc2cc(F)ccc21)NCCc1ccccc1 (stereo unspecified) | . | . | . | i
COc1ccc(-c2ccc(NS(=O)(=O)c3cc(C)c(C)cc3C)cc2)nn1 | 18µM* | . | i | ?
SMILES | TDP-43 yeast inh | aSyn rescue | Abeta rescue | FUS suppressor
CC(C)c1ccc(NC(=O)C2C3C=CC(CC3)C2C(=O)O)cc1 (stereo unspecified) | 13µM* | 3% | i | i
Nc1c(C(=O)NCC(O)c2ccccc2)cnn1-c1ccccc1 (stereo unspecified) | . | . | . | i
COc1ccccc1NC(=O)CSc1ccc(-c2cccs2)nn1 | 22µM* | -18% | i | i
CSc1ccc(CCNC(=O)NCc2noc3ccccc23)cc1 | 12% | . | i | i
COc1ccccc1/C=N/NC(=O)c1cccc(OC(F)(F)C(F)F)c1 | -1% | -15% | i | .
CSc1ccc(/C=C/C(=O)c2ccc(O)cc2)cc1 | 14µM* | -11% | ? | i
COc1cccc(C(=O)N2CCC(c3nc4ccccc4s3)CC2)c1 | 0% | . | i | i
